This note sets out measurements from ChEMBL document CHEMBL4296182, “CO-ADD screening of NIH NCI Diversity Set V”.

The Inhibition is the drop in the measured response relative to a control, in per cent.

Results with a measured potency or affinity are listed apart.

This test has as its system Cryptococcus neoformans. Conditions: Concentration 20 uM; ASSAY_TEST Inhibition of Fungal Growth; detection method Resazurin; Absorption (OD600-OD570); plate type 384well; NBS; CORNING #3640. On the technique in general: The colour change of resazurin is a common sign of viable cells or microbes.
Take `COc1ccc(NC2=CC(=S)NC(C)(C)C2)cc1`: the Inhibition is -8.08%. Under `CC1(c2ccc3ccccc3c2)CCC(=O)O1` (stereo not drawn) stands -9.46%. Under `O=C(O)c1nc2nc(Cl)c(Cl)nc2[nH]1` stands -11.32%. The figure for `C1=CC2(C=C1)OC21CCC2(C=CC3(C2)OC3C2CCCCC2)CC1` (stereo not drawn) is -15.19%; for `O=P(O)(O)c1cc(-c2ccccc2)oc1-c1ccccc1` it is -17.53%. For the compound `O=C(O)c1ccccc1C(=O)Nc1ccccc1[N+](=O)[O-]`, the Inhibition is -12.04%.

`NC(=O)c1nc2c([nH]c1=O)CCCC2`: the Inhibition is -4.35%. Consider `Cc1n[nH]c2c([N+](=O)[O-])c(=O)[nH]c(=O)n12`, for which the Inhibition was -13.65%. The figure for `Cc1ccncc1C(N)=O` is -4.15%. Under `N=C(N)Nc1nc2cc([N+](=O)[O-])ccc2[nH]1` stands -6.56%; under `CSC1=NC=C(C#N)C2=NC(c3ccc(Cl)cc3)NN12` (stereo not drawn), 39.9%. The figure for `O=C(Nc1cccc(-c2ccccc2)c1)N1CCN(C(=O)Nc2cccc(-c3ccccc3)c2)CC1` is -2.57%; for `CCCNC(=O)c1ccccc1C(=O)NC1(C(=O)NCCC)CCCC1` it is -3.84%; for `CC1=NN(c2ccccc2)C(=O)C1C(=S)SC1CC(=O)NC1=O` (stereo not drawn) it is 3.97%. For the compound `CSc1nc(O)c(Nc2cccc(Cl)c2)c(O)n1`, the Inhibition is reported as 16.48%. Under `CSc1nc2nc(C(O)c3ccccc3)nc-2c[nH]1` (stereo not drawn) stands 28.87%; under `S=C(SCc1cc(Cl)cc2c1OCOC2)N1CCSCC1`, 0.8%; under `CC(=O)O.COc1ccc2nccc(/C=C/c3ccnc4ccc(OC)cc34)c2c1`, -5.13%.
